# Data reported in PubChem BioAssay (NCATS).
# Records with an inconclusive call do not appear. Entries that show only a call come without a potency. Active and inactive are the calls of the source. Unless noted, calls come from the whole dose curve; as a rule, active = well fitted curve in the direction sought with a large enough effect; inconclusive = small, poorly fitted or top-dose-only effect, or another doubt; inactive = no such curve, though single readings can be large; an effect the other way counts as inactive or inconclusive.
# Assays:
# [1] = target: Glucagon-like peptide 1 receptor (Homo sapiens) (UniProt P43220); assay: qHTS of GLP-1 Receptor Agonists: LOPAC Validation (AID 624148); conditions: GLP-1R agonist cell assay; series mostly up to 46.1 µM;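 note: higher luminescence signal means agonism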
# In short: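 HEK293 cells stably co-expressing GLP-1R and a cAMP-responsive luciferase reporter, plated 12 hours before compound, then incubated 4-6 hr at 37 deg C. Luminescence read 12 min after detection reagent.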
# [2] = qHTS of Nrf2 Activators: LOPAC Validation (AID 624149); conditions: Nrf2/ARE reporter cell assay; series mostly up to 46.1 µM
# In short: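 Luminescence read-out of ARE-luciferase activation: AREc32_Fluc cells treated with compounds for 24 hr at 37 deg C, then lysed with Steady-Glo for 30 min at room temperature before reading.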
# [3] = HTS Assay for Allosteric Antagonists of the Human D2 Dopamine Receptor: Hit Validation in HTRF (AID 624455); conditions: Cells stably expressing D1 dopamine receptor, inhibition mode; series mostly up to 46.1 µM; note: potency is the fitted concentration of half-maximal effect;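 note: stable D1 dopamine receptor cell line scored for blocking the D1 response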
# In short: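 First, antagonism was screened by calcium flux in a force-coupled, inducible Hek293 Trex D2 line challenged with EC80 dopamine. Hits then went into an HTRF assay in cells stably expressing D1, testing inhibition of the D1 response.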
# [4] = Cytotoxicity counterscreen for NFkB agonists and antagonists (AID 624476); conditions: NFkB reporter cell line viability counterscreen; series mostly up to 46.1 µM;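 note: cells exposed to compound for 48 hours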
# [5] = qHTS Assay for Identification of Small Molecule Agonists for NFkB Signaling Pathway. (AID 624478); conditions: NFkB pathway reporter cell assay, agonist mode, cells co-stimulated with 10 pM TNF alpha; series mostly up to 46.1 µM;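 note: compounds tested together with TNF alpha at its EC50 of 10 pM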
# In short: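 ME-180 cervical carcinoma, stable NFkB-RE beta-lactamase reporter; 1000 cells/well, overnight attachment; cpd + TNF alpha 10 pM final, 5 h 37 C; LiveBLAzer 2 h RT; FRET 460/530 nm, ex 405 nm.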
# [6] = qHTS Assay for Identification of Small Molecule Antagonists for NFkB Signaling Pathway. (AID 624479; calls by dose curve); conditions: NFkB pathway reporter cell assay, antagonist mode; series mostly up to 38.3 µM
# [7] = Cell Proliferation Assay against the TMD8 Cell Line (AID 651645); conditions: TMD8 DLBCL cell line proliferation/viability; at 46.1 µM (top of the series);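 note: cells exposed to compound for 48 h before reading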
# In short: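 TMD8 cells, 500/well in RPMI with 5% FBS, dosed immediately and grown 48 h at 37 C, 5% CO2. CellTiter-Glo luminescence normalised to DMSO 100% and 9.2 uM bortezomib (final) 0%.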
# [8] = Cell Proliferation Assay against the HBL1 Cell Line (AID 651646); conditions: HBL1 DLBCL cells; at 46.1 µM (top of the series);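 note: cells exposed to compound for 48 h before reading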
# Text: One class of targeted therapeutics showing early clinical success in killing of ABC DLBCL lines are small molecule inhibitors of the Bruton tyrosine kinase (BTK) 11.
# Prior to any combination assays, using an NCATS developed oncology compound library called the Mechanism of Interrogation Plate (MIPE), two well studied ABC DLBCL lines (TMD8 and HBL1) were screened using a cell viability assay (CellTiterGlo) and a 12-point titration series for each single agent. These initial experiments offered insight into the concentration range that offered the best coverage of activity and non-activity to assure relevant data is generated. […]
# A total of 500 log growing HBL1 cells are seeded per well in 5 uL of a RPMI with glutamine (or Glutamax), without phenol red plus 5% FBS and 1X Pen/Strep into 1536 -solid white high base tissue culture treated Greiner One Bio Plates (789173-F) using a multidrop combi dispenser and a small sterile cassette. […] The plates are then spun at 1000 rpms to remove bubbles and incubated for 15 minutes at room temperature before read on a ViewLux using a luminescent filter with a 10 second exposure. The relative luciferase units are used to calculated percent activity using DMSO as 100% and Bortezomib as 0%.
# [9] = Cell Proliferation Assay against the TMD8 Cell Line (Caspase readout at 16 hrs) (AID 651712); conditions: TMD8 lymphoma cells, caspase activation luminescence; series mostly up to 46.1 µM
# In short: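 TMD8 cells in RPMI with 5% FBS were treated with compound for 16 h at 37 C, then caspase 3/7 activation was read by Caspase-Glo luminescence. Percent activity was scaled to DMSO (0%) and 9.2 uM bortezomib final (100%).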
# Glucagon-like peptide 1 receptor (Homo sapiens), sequence (P43220 whole entry, looked up): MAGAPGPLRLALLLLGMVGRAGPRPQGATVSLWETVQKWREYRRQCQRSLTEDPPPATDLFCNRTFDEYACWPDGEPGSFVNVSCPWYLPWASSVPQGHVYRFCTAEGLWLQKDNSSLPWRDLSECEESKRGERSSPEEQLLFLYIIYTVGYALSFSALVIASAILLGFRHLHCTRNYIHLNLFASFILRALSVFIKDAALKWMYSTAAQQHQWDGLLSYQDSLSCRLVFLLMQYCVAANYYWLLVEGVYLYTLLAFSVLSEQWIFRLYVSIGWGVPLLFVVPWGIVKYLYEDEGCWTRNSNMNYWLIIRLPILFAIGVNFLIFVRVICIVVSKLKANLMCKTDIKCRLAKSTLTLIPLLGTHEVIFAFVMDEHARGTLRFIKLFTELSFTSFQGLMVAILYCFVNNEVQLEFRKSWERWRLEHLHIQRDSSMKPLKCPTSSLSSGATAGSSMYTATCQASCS
structure (smiles),measurement,setting,value
CN1[C@@H](CC(=O)c2ccccc2)CCC[C@H]1C[C@H](O)c1ccccc1,outcome,[1],inactive
same,outcome,[2],inactive
same,Potency,[3],inactive
CCCCCCCCCCCCCCCC(=O)OC(CC(=O)O)C[N+](C)(C)C (stereo not drawn),outcome,[1],inactive
same,outcome,[2],inactive
same,Potency,[3],inactive
Cn1cc(C2=C(c3ccc(Cl)cc3Cl)C(=O)NC2=O)c2ccccc21,outcome,[1],inactive
same,outcome,[2],inactive
same,Potency,[3],inactive
CCN(CC)c1ncnc2c1ncn2[C@@H]1O[C@H](COP(=O)(O)OP(=O)(O)C(Br)(Br)P(=O)(O)O)[C@@H](O)[C@H]1O,outcome,[1],inactive
same,outcome,[2],inactive
same,Potency,[3],inactive
COc1ccccc1N1CCN(CCCCNS(=O)(=O)c2cccc3c(N(C)C)cccc23)CC1,outcome,[1],inactive
same,outcome,[2],inactive
same,Potency,[3],inactive
Cc1cc(NC(=O)Nc2ccc3c(ccn3C)c2)sn1,outcome,[1],inactive
same,outcome,[2],inactive
same,Potency,[3],inactive
OC[C@H]1O[C@@H](n2cnc3c(NC4CCCCC4)ncnc32)[C@H](O)[C@@H]1O,outcome,[1],inactive
same,outcome,[2],inactive
same,Potency,[3],inactive
NCCSSCCN,outcome,[1],inactive
same,outcome,[2],inactive
same,Potency,[3],inactive
CCc1c(C(=O)NCCc2ccc(N3CCCCC3)cc2)[nH]c2ccc(Cl)cc12,outcome,[1],inactive
same,outcome,[2],inactive
same,Potency,[3],inactive
Oc1cc2c(cc1O)CN(C(=S)NCCc1ccc(Cl)cc1)CCC2,outcome,[1],inactive
same,outcome,[2],inactive
same,Potency,[3],inactive
O=C(O)[C@@H]1C[C@H](C(=O)O)N1,outcome,[1],inactive
same,outcome,[2],inactive
same,Potency,[3],inactive
NS(=O)(=O)C#Cc1ccccc1,outcome,[1],inactive
same,outcome,[2],inactive
same,Potency,[3],inactive
C[N+](C)(CCCCCC[N+](C)(C)CCCN1C(=O)c2cccc3cccc(c23)C1=O)CCCN1C(=O)c2cccc3cccc(c23)C1=O,outcome,[1],inactive
same,outcome,[2],inactive
same,Potency,[3],inactive
CCN1/C(=C/C(C)=O)Sc2ccc(OC)cc21,outcome,[1],inactive
same,outcome,[2],inactive
same,Potency,[3],inactive
O=C(Nc1ccccc1)c1cc([N+](=O)[O-])ccc1Cl,outcome,[1],inactive
same,outcome,[2],inactive
same,Potency,[3],inactive
N#C/C(=C\c1c[nH]c2ccccc12)C(=O)c1ccc(O)c(O)c1,outcome,[1],inactive
same,outcome,[2],inactive
same,Potency,[3],inactive
CNc1ncnc2c1ncn2[C@@H]1O[C@H](CO)[C@@H](O)[C@H]1O,outcome,[1],inactive
same,outcome,[2],inactive
same,Potency,[3],inactive
O=C1O/C(=C/Br)CCC1c1cccc2ccccc12 (stereo not drawn),outcome,[1],inactive
same,outcome,[2],inactive
same,Potency,[3],inactive
CCNC(=O)[C@H]1O[C@@H](n2cnc3c(N)nc(NCCc4ccc(CCC(=O)O)cc4)nc32)[C@H](O)[C@@H]1O,outcome,[1],inactive
same,outcome,[2],inactive
same,Potency,[3],5.17 µM (active)
N=c1ccn2c(n1)O[C@H]1[C@H](O)[C@@H](CO)O[C@H]12,outcome,[1],inactive
same,outcome,[2],inactive
same,Potency,[3],inactive
CCC1C(=O)OCC1Cc1cncn1C (stereo not drawn),outcome,[1],inactive
same,outcome,[2],inactive
same,Potency,[3],inactive
CC(C)NCC(O)COc1cccc2ccccc12 (stereo not drawn),outcome,[1],inactive
same,outcome,[2],inactive
same,Potency,[3],inactive
O=C(O)CC1CC(c2ccccc2)=NO1 (stereo not drawn),outcome,[1],inactive
same,outcome,[2],inactive
same,Potency,[3],inactive
Nc1ncnc2c1c(I)cn2[C@@H]1C[C@H](N)[C@@H](O)[C@H]1O,outcome,[1],inactive
same,outcome,[2],inactive
same,Potency,[3],inactive
CC12C(=O)OC(=O)C1(C)C1CCC2O1 (stereo not drawn),outcome,[1],inactive
same,outcome,[2],inactive
same,Potency,[3],inactive
OCC1O[C@H]([S-])[C@H](O)[C@@H](O)[C@@H]1O.[Au+] (stereo partly drawn),outcome,[1],inactive
same,Potency,[3],inactive
CC(C)NC[C@H](O)COc1cccc2[nH]ccc12,outcome,[1],inactive
same,Potency,[3],inactive
Nc1ncnc2c1ncn2[C@@H]1O[C@H](COP(=O)(O)OP(=O)(O)OP(=O)(O)OP(=O)(O)OC[C@@H]2O[C@H](n3cnc4c(N)ncnc43)[C@@H](O)[C@H]2O)[C@@H](O)[C@H]1O,outcome,[2],inactive
O=C(c1cc(O)c(O)c([N+](=O)[O-])c1)c1ccccc1F,outcome,[1],inactive
same,outcome,[2],inactive
same,Potency,[3],inactive
CN1CC(=O)N/C1=N/C(=O)Nc1cccc(Cl)c1,outcome,[1],inactive
same,outcome,[2],inactive
same,Potency,[3],inactive
same,Potency,[4],inactive
same,outcome,[5],inactive
same,outcome,[6],inactive
same,viability (% of control),[7],105%
same,"viability, percent of control",[8],111%
same,outcome,[9],inactive
Brc1c(Br)c(Br)c2n[nH]nc2c1Br,outcome,[1],inactive
same,outcome,[2],inactive
same,Potency,[3],inactive
Nc1nc(Nc2ccccc2)nc2c1ncn2[C@@H]1O[C@H](CO)[C@@H](O)[C@H]1O,outcome,[2],inactive
same,Potency,[3],inactive
CCCC1(C)C(C#N)(C#N)C1(C#N)C#N,outcome,[1],inactive
same,outcome,[2],inactive
same,Potency,[3],inactive
NCCNC(=O)c1ncsc1-c1cccc(F)c1,outcome,[1],inactive
same,outcome,[2],inactive
same,Potency,[3],inactive
CCOC(=O)N1CCN(/[N+]([O-])=N/Oc2ccc([N+](=O)[O-])cc2[N+](=O)[O-])CC1,outcome,[1],inactive
same,Potency,[3],inactive
CCCn1c(=O)c2[nH]c(-c3ccc(OCC(=O)NCCN)cc3)nc2n(CCC)c1=O,outcome,[1],inactive
same,outcome,[2],inactive
same,Potency,[3],inactive
CC(C)(C=O)Cc1cc(C(C)(C)C)c(O)c(C(C)(C)C)c1,outcome,[1],inactive
same,outcome,[2],inactive
same,Potency,[3],inactive
O=C1C(SCCO)=C(SCCO)C(=O)c2ccccc21,outcome,[1],inactive
same,Potency,[3],inactive
CN1CCc2cc(O)c(O)cc2C(c2ccccc2)C1 (stereo not drawn),outcome,[2],inactive
NCCCS(=O)(=O)O,outcome,[2],inactive
same,Potency,[3],inactive
N#C/C(=C\c1ccc(O)c(O)c1)C(=O)NCc1ccccc1,outcome,[2],inactive
same,Potency,[3],inactive
CC(=O)/C=C1\C(=O)N(C)c2ccccc21,outcome,[1],inactive
same,Potency,[3],inactive
CCCCCC(O)c1cccc(OCc2ccc3ccccc3n2)c1 (stereo not drawn),outcome,[2],inactive
same,Potency,[3],inactive
CCCCC/C=C\CC(O)/C=C/c1cccc(CC(O)CCCCO)n1 (stereo not drawn),outcome,[1],inactive
same,Potency,[3],inactive
Fc1cccc(/C=N/N=C/c2cccc(F)c2)c1,outcome,[1],inactive
same,outcome,[2],inactive
same,Potency,[3],inactive
Cc1cc2c(cc1Cl)N(C(=O)Nc1ccc(Oc3cccnc3C)nc1)CC2,outcome,[1],inactive
same,outcome,[2],inactive
same,Potency,[3],inactive
Oc1cc(O)cc(/C=C/c2ccc(O)c(O)c2)c1,outcome,[1],inactive
same,Potency,[3],inactive
NCC1OC(O[C@H]2[C@H](O)[C@@H](OC3C(O)C(N)CC(N)C3OC3OC(CO)C(O)C(O)C3N)O[C@@H]2CO)C(N)C(O)C1O (stereo partly drawn),outcome,[2],inactive
same,Potency,[3],inactive
CN1C2CC(OC(=O)[C@H](CO)c3ccccc3)CC1C1OC12 (stereo partly drawn),outcome,[1],inactive
same,outcome,[2],inactive
same,Potency,[3],inactive
CCCCCCCCCCCCCCCCCCNC(=O)OCC(COP(=O)([O-])OCC[n+]1ccsc1)OC (stereo not drawn),outcome,[2],inactive
same,Potency,[3],inactive
CN1CCc2cccc3c2C1Cc1ccc(O)c(O)c1-3 (stereo not drawn),outcome,[2],inactive
Cc1nc2sccn2c(=O)c1CCN1CCC(=C(c2ccccc2)c2ccc(F)cc2)CC1,outcome,[2],inactive
same,Potency,[3],inactive
Cn1ncc(S(=O)(=O)Cc2ccccc2)c(Br)c1=O,outcome,[1],inactive
same,Potency,[3],inactive
O=C(/C=C/c1ccc(O)cc1)c1ccc(O)cc1O,outcome,[1],inactive
same,Potency,[3],inactive
O=C1/C(=C/c2ccsc2)CC/C1=C\c1cccs1,outcome,[1],inactive
same,Potency,[3],inactive
O=C(/C=C/c1ccc(O)c(O)c1)OCCc1ccccc1,outcome,[1],inactive
same,Potency,[3],inactive
O=C(O)CNC(=O)C(CS)Cc1ccccc1 (stereo not drawn),outcome,[2],inactive
same,Potency,[3],inactive
O=S(=O)(c1cccc2c(I)cccc12)N1CCCNCC1,outcome,[1],inactive
same,outcome,[2],inactive
same,Potency,[3],inactive
CN1CCc2cc(NC(=O)Nc3cccnc3)ccc21,outcome,[1],inactive
same,outcome,[2],inactive
same,Potency,[3],inactive
CC(C)CC(NP(=O)(O)O[C@@H]1O[C@@H](C)[C@H](O)[C@@H](O)[C@H]1O)C(=O)NC(Cc1c[nH]c2ccccc12)C(=O)O (stereo partly drawn),outcome,[2],inactive
same,Potency,[3],inactive
CC1OC1P(=O)(O)O (stereo not drawn),outcome,[2],inactive
same,Potency,[3],inactive
N[C@@H](CC(=O)O)C(=O)O,outcome,[2],inactive
same,Potency,[3],inactive
C=C[C@H]1CN2CC[C@@H]1C[C@@H]2[C@@H](O)c1ccnc2ccc(OC)cc12,outcome,[2],inactive
same,Potency,[3],inactive
NCCCCC(=O)O,outcome,[2],inactive
same,Potency,[3],inactive
c1ccc(-c2ccccn2)nc1,outcome,[2],inactive
same,Potency,[3],inactive
O=C1NC(=O)/C(=C/c2ccc(-c3ccc(F)cc3O)o2)S1,Potency,[3],inactive
CN1CCc2ccccc2Cc2[nH]c3ccccc3c2CC1,outcome,[2],inactive
same,Potency,[3],inactive
COc1cc(OC)c(/C=C2/C(=O)Nc3ccccc32)c(OC)c1,outcome,[2],inactive
same,Potency,[3],inactive
CNC(=O)[C@H]1O[C@@H](n2cnc3c(NCc4ccc(N)cc4)ncnc32)[C@H](O)[C@@H]1O,outcome,[2],inactive
same,Potency,[3],inactive
O=C1NC(O)=NC1(c1ccccc1)c1ccccc1,Potency,[3],inactive
